The term inhibition denotes the change of the read-out against control, counted positive when it falls.

Holding throughout (format): functional
In experiment [1] the target is Solute carrier family 2, facilitated glucose transporter member 1 (Homo sapiens) (UniProt P11166). Kind of experiment: ST_JUDE_LEISH: Cytotoxicity at 2uM final concentration against transgenic Leishmania Mexicana promastigotes LmGLUT1 that are glucose transport deficient and complemented with the human glucose transporter GLUT1. Activity is measured by DNA content using SYBR green in vitro.

In experiment [2] the target is Hexose transporter 1 (Plasmodium falciparum) (UniProt O97467). The experiment is described as follows: ST_JUDE_LEISH: Cytotoxicity at 2uM final concentration against transgenic Leishmania Mexicana promastigotes LmPfHT that are glucose transport deficient and complemented with the Plasmodium falciparum hexose transporter. Activity is measured by DNA content using SYBR green in vitro.

Experiment [3] deals with Glucose transporter (Leishmania mexicana) (UniProt O61059). Kind of experiment: ST_JUDE_LEISH: Cytotoxicity at 2uM final concentration against transgenic Leishmania Mexicana promastigotes LmGT2 that are glucose transport deficient and complemented with the L. Mexicana glucose transporter 2. Activity is measured by DNA content using SYBR green in vitro.

Sequence of Solute carrier family 2, facilitated glucose transporter member 1 (Homo sapiens) (P11166 whole entry): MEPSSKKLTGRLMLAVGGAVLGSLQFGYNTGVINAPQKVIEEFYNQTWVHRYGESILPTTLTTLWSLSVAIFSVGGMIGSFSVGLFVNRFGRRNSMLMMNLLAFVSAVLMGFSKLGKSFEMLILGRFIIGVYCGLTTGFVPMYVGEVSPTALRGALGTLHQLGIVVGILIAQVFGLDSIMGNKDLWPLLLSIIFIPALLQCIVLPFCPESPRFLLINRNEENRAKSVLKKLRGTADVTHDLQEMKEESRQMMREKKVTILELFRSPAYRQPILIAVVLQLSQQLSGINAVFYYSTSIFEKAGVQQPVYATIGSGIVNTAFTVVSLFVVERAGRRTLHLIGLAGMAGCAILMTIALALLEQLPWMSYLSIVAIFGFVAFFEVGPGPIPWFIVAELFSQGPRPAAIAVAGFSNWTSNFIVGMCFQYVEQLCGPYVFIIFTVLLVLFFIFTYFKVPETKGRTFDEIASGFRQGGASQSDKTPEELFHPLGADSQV

On to `COc1ccc(CNC2Cc3ccccc3C2)cc1-c1ccc(S(=O)(=O)NCCN2CCCC2)s1`, for which the inhibition in experiment [1] was 17.7%; in experiment [2], 15.5%; in experiment [3] it was 7.58%.

Take `OCCNc1nc(Nc2ccc(Cl)cc2)nc2ccccc12`: the inhibition in experiment [1] is 6.17%; in experiment [2], 4.56%; in experiment [3] it was 1.54%.

Regarding `O=C(Nc1ccsc1)Nc1cccc(-c2cccc(-c3nc4cc(C(F)(F)F)ccc4[nH]3)c2)c1`, the inhibition in experiment [1] was -1.45%; in experiment [2], 1.47%; in experiment [3], 1.55%.

As for `CCOC(=O)c1ccc(N(CCCN(CCCN(c2ccc(C(=O)OCC)cc2)S(=O)(=O)c2ccc(C)cc2)CCc2ccc(O)cc2)S(=O)(=O)c2ccc(C)cc2)cc1`, the inhibition in experiment [1] came to 2.89%; in experiment [2], 2.43%; in experiment [3] it was 1.65%.

As for `COc1ccc(Nc2nc(NCc3ccco3)c3ccccc3n2)cc1`, the figures for the inhibition in experiment [1], in experiment [2] and in experiment [3] were 25.5%, 20% and 12.1%, respectively.

`CCCCc1cc(=O)oc2cc(C)cc(OCc3ccccc3F)c12`: the inhibition is -0.28% in experiment [1], 1.33% in experiment [2] and 1.06% in experiment [3].

As to `Oc1ccc2[nH]c(-c3ccc(F)cc3F)nc2c1CN1CCC(O)(c2ccccc2)CC1`, the inhibition is -0.28% in experiment [1], -0.92% in experiment [2] and 0.37% in experiment [3].

For the molecule `Clc1ccc(Nc2nc3ccc(Cl)cc3nc2Nc2ccc(Cl)cc2)cc1`, the inhibition is 7.56% in experiment [1], 6.73% in experiment [2] and 7.3% in experiment [3].

With `CC(CN(C)C)C(=O)Nc1ccc(-c2ccc(-c3nc4cc(C(F)(F)F)ccc4[nH]3)cc2)cc1` (stereo unspecified), the inhibition in experiment [1] is 12.9%; in experiment [2] it was 11.6%; in experiment [3] it was 9.66%.

On to `COc1ccc2nccc([C@@H](O)CN3CCC(NCc4ccc5c(c4)nnn5C(C)C)CC3)c2c1`, for which the inhibition in experiment [1] came out at 18.3%; in experiment [2], 20.9%; in experiment [3], 5%.

Consider `CN(C)CCC=C1c2ccccc2Sc2c(O)cc(Cl)cc21`, for which the inhibition in experiment [1] was -0.51%; in experiment [2] it was 4.06%; in experiment [3], 1.71%.

For the molecule `O=C(/C=C/c1ccc(Cl)c(Cl)c1)NCCCCCN1CCC(C(=O)Nc2ccc(F)c(Cl)c2)CC1`, the inhibition in experiment [1] was 4.66%; in experiment [2], 1.87%; in experiment [3], 1.53%.

Values taken from ChEMBL document CHEMBL3433997, “St. Jude Leishmania screening dataset” (2016).
